# Records with an inconclusive call do not appear. Entries that show only a call come without a potency. The source made the active and inactive calls. Calls follow the shape of the dose curve; as a rule, active = well fitted inhibition curve with a large enough effect; inconclusive = small, poorly fitted or top-dose-only effect; inactive = flat fitted curve, though single readings scatter.
# Legend:
# Assay in all cases: qHTS profiling for inhibitors of Plasmodium falciparum proliferation (AID 504749); also: nearly all actives have a fitted effect of over 60% in size
# Settings in all cases: P. falciparum in erythrocytes, SYBR Green DNA, 72 h; series mostly up to 28.7 µM
# DIV14 = tested on: DIV14
# Outline: (§1)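 Readout was DNA-dye fluorescence from lysed cultures, ex 485/em 535 nm. Parasitized red cells had grown 72 h with compound; data scaled between 0.29 uM artemisinin and DMSO wells and corrected using vehicle-only plates.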
# DIV17 = tested on: DIV17
# Outline: as §1
# DIV30 = tested on: DIV30
# Outline: as §1
# Dd2 = tested on: Dd2
# Outline: as §1
# ECU = tested on: ECU
# Outline: as §1
# FAB9 = tested on: FAB9
# Outline: as §1
# GB4 = tested on: GB4
# Outline: as §1
# HB3 = tested on: HB3
# Outline: as §1
# ICS = tested on: ICS
# Outline: as §1
# JCK = tested on: JCK
# Outline: as §1
# N140 = tested on: N140
# Outline: as §1
# P93_24 = tested on: P93_24
# Outline: as §1
# P94_40 = tested on: P94_40
# Outline: as §1
# PAD = tested on: PAD
# Outline: as §1
# PC15 = tested on: PC15
# Outline: as §1
# PC26 = tested on: PC26
# Outline: as §1
# PC49 = tested on: PC49
# Outline: as §1
# SC27B = tested on: SC27B
# Outline: as §1
# TAB109 = tested on: TAB109
# Outline: as §1
# TAB113 = tested on: TAB113
# Outline: as §1
# Potency is read from the fitted curve at half-maximal effect.
SMILES,Potency (DIV14),Potency (DIV17),Potency (DIV30),Potency (Dd2),Potency (ECU),Potency (FAB9),Potency (GB4),Potency (HB3),Potency (ICS),Potency (JCK),Potency (N140),Potency (P93_24),Potency (P94_40),Potency (PAD),Potency (PC15),Potency (PC26),Potency (PC49),Potency (SC27B),Potency (TAB109),Potency (TAB113)
CCCCCCCCCCCC[N+](C)(C)CCOc1ccccc1,5.36 µM (active),8.49 µM (active),13.5 µM (active),3.55 µM (active),5.01 µM (active),7.94 µM (active),5.36 µM (active),6.31 µM (active),2.24 µM (active),12.6 µM (active),7.94 µM (active),4.47 µM (active),4.47 µM (active),7.94 µM (active),10 µM (active),13.5 µM (active),8.91 µM (active),7.08 µM (active),5.01 µM (active),4.47 µM (active)
Oc1c(Br)cc(Br)cc1Br,inactive,inactive,inactive,inactive,inactive,inactive,inactive,inactive,inactive,inactive,inactive,inactive,inactive,inactive,inactive,inactive,inactive,inactive,inactive,inactive
CCC(=O)O[C@H]1CC[C@H]2[C@@H]3CCC4=CC(=O)CC[C@]4(C)[C@H]3CC[C@]12C,inactive,inactive,inactive,inactive,inactive,inactive,inactive,inactive,inactive,inactive,inactive,inactive,inactive,inactive,inactive,inactive,inactive,inactive,inactive,inactive
NC(=O)OCCCc1ccccc1,inactive,inactive,inactive,inactive,inactive,inactive,inactive,inactive,inactive,inactive,inactive,inactive,inactive,inactive,inactive,inactive,inactive,inactive,inactive,inactive
COP(=S)(OC)Oc1ccc(Sc2ccc(OP(=S)(OC)OC)cc2)cc1,inactive,inactive,inactive,inactive,inactive,inactive,inactive,inactive,inactive,inactive,inactive,inactive,inactive,inactive,inactive,inactive,inactive,inactive,inactive,inactive
O=C(O)c1nn(Cc2ccc(Cl)cc2Cl)c2ccccc12,inactive,inactive,inactive,inactive,inactive,inactive,inactive,inactive,inactive,inactive,inactive,inactive,inactive,inactive,inactive,inactive,inactive,inactive,inactive,inactive
CCC1(CC)C(=O)NC(=O)NC1=O,inactive,inactive,inactive,inactive,inactive,inactive,inactive,inactive,inactive,inactive,inactive,inactive,inactive,inactive,inactive,inactive,inactive,inactive,inactive,inactive
c1ccc2nc(N3CCNCC3)ccc2c1,inactive,inactive,inactive,inactive,inactive,inactive,inactive,inactive,inactive,inactive,inactive,inactive,inactive,inactive,inactive,inactive,inactive,inactive,inactive,inactive
CCN(Cc1ccc(Cl)nc1)/C(=C/[N+](=O)[O-])NC,inactive,inactive,inactive,inactive,inactive,inactive,inactive,inactive,inactive,inactive,inactive,inactive,inactive,inactive,inactive,inactive,inactive,inactive,inactive,inactive
CCCCCCCCC(=O)NCc1ccc(O)c(OC)c1,inactive,inactive,inactive,inactive,inactive,inactive,inactive,inactive,inactive,inactive,inactive,inactive,inactive,inactive,inactive,inactive,inactive,inactive,inactive,inactive
Cc1ccc(N=CN(C)C=Nc2ccc(C)cc2C)c(C)c1,inactive,inactive,inactive,inactive,inactive,inactive,inactive,inactive,inactive,inactive,inactive,inactive,inactive,inactive,inactive,inactive,inactive,inactive,inactive,inactive
O=C(CCCN1CCC(n2c(=O)[nH]c3ccccc32)CC1)c1ccc(F)cc1,0.642 µM (active),0.642 µM (active),2.56 µM (active),1 µM (active),1.78 µM (active),3.98 µM (active),0.809 µM (active),1 µM (active),0.316 µM (active),3.55 µM (active),0.891 µM (active),0.891 µM (active),0.891 µM (active),1.12 µM (active),1.26 µM (active),2.56 µM (active),2.82 µM (active),2 µM (active),1 µM (active),1.26 µM (active)

# Source: PubChem BioAssay (NCATS)
